Drawing on the supplement of paper PMC4894684, this text covers parasite growth for eleven compounds.

SMILES strings stand for the structures. Counter-ions that a name gives are not always drawn. ± gives the standard deviation of the averaged measurements. Bounds are passed on as bounds.

The assay concerns Toxoplasma gondii RH (in HFF). Description: parasite growth relative to the screen mean (all compounds = 100%); higher = less inhibition of parasite growth. The note with it: 5 µM; 72 h; oxygen 21 %. The method in brief: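 Values give growth relative to the screen mean. The screen mean (all compounds) is set at 100%, and two screens were averaged. Compounds at 5 µM final were placed on confluent human foreskin fibroblasts, which were infected within 2 h with RH β-Gal–GFP Toxoplasma (MOI 1:5) and kept 72 h at 21% O2 before a CPRG β-Gal readout against in-plate standard curves.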
Turning to `CN1C[C@H](CNC(=O)OCc2ccccc2)C[C@@H]2c3cccc4c3c(cn4C)C[C@H]21` [Metergoline], the parasite growth was found to be 71 ± 0.52%.

Regarding `N=C(N)NN` [Aminoguanidine hydrochloride], the parasite growth was 124 ± 28%.

In turn, `c1ccc(CCCCN2CCC(c3ccccc3)CC2)cc1` [4-PPBP maleate] displayed a parasite growth of 82.8 ± 5.3%. The result for `CN1C(=O)CCS(=O)(=O)C1c1ccc(Cl)cc1` (stereo unspecified) [Chlormezanone] reads 145 ± 22%; that for `N=C(NCc1ccc(Cl)cc1)SCCCc1c[nH]cn1` [Clobenpropit dihydrobromide], 106 ± 11%; that for `C[N+]1(C)CCc2cc3c(cc2[C@H]1[C@@H]1OC(=O)c2c1ccc1c2OCO1)OCO3` [(-)-Bicuculline methiodide], 108 ± 8.7%. `CC(C)[C@@]1(NC(=O)[C@@H]2C[C@@H]3c4cccc5[nH]cc(c45)C[C@H]3N(C)C2)O[C@@]2(O)[C@@H]3CCCN3C(=O)[C@H](Cc3ccccc3)N2C1=O` [Dihydroergocristine mesylate] returned a parasite growth of 8.76 ± 1.6%. The value for `C[C@@H]1CC[C@H]2[C@@H](C)C(=O)O[C@@H]3O[C@@]4(C)CC[C@@H]1[C@]32OO4` [Artemisinin] was 31.6 ± 8.8%.

In turn, `CC(C)C[C@H]1C(=O)N2CCC[C@H]2[C@]2(O)O[C@](NC(=O)[C@@H]3C=C4c5cccc6[nH]c(Br)c(c56)C[C@H]4N(C)C3)(C(C)C)C(=O)N12` [Bromocriptine mesylate] returned a parasite growth of 13.6 ± 8.4%.

The compound `CC(C)(Cc1c[nH]c2ccc(Cl)cc12)NCCOc1ccccc1OCC1CC1` gave a parasite growth of less than 0%.

`O=C(O)c1ccc2[nH]cc(CCCCN3CC=C(c4ccccc4)CC3)c2c1` [Carmoxirole hydrochloride]: the parasite growth came to 103 ± 7.4%.
